In PubChem BioAssay (NCATS):
Results filed as inconclusive are left out. Calls of active or inactive are those of the source. Unless noted, how the calls were made is not given here.

Key:
[1] = qHTS Assay for Identifying Gametocytocidal Compounds (AID 743244; active means well fitted curve in the direction sought with a large enough effect;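 further: on the % scale 0 is the no-effect control and ±100 the full control effect; actives lower the fluorescent signal which means gametocytes are killed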); conditions: P. falciparum 3D7 stage III-V gametocytes, alamarBlue, 72 h; max response: stronger effect = lower value
Method in brief: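 3D7 gametocytes, stages III–V, 20,000/well; cpd 72 h, 37 °C/5% CO2; + alamarBlue 24 h; fluor. Ex 525/Em 598.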

[2] = qHTS profiling of the MIPE4 collection as inhibitors of Plasmodium falciparum (3D7) proliferation (AID 743344);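 further: scaled between DMSO vehicle wells and 0.29 µM artemisinin as full inhibition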; conditions: P. falciparum 3D7 in erythrocytes, SYBR Green DNA fluorescence, 72 h; at 28.5 µM (top of the series) unless noted
Method in brief: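 Parasite DNA was quantified by SYBR Green I fluorescence (ex 485, em 535 nm) after overnight lysis in saponin/Triton buffer at room temperature. Cultures at 0.3% parasitemia and 2.5% hematocrit were first exposed to compound for 72 h at 37 C; signals were normalised to artemisinin (0.29 uM) and vehicle wells.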

For `CN(C)CCc1c[nH]c2ccc(CS(=O)(=O)N3CCCC3)cc12`, the max response [1] was 1.18% (inactive) and the parasite growth, % of DMSO control [2] was 94.3%.
In the case of `O=C(O)CSCC(=O)NC1CCSC1=O` (centres undefined), the max response [1] is reported as -6.62% (inactive) and the parasite growth, % of DMSO control [2] is reported as 102%.
In the case of `CCC(=O)O[C@]1(C(=O)CCl)[C@@H](C)C[C@H]2[C@@H]3CCC4=CC(=O)C=C[C@]4(C)[C@@]3(F)[C@@H](O)C[C@@]21C`, the max response [1] is reported as 4.44% (inactive) and the parasite growth, % of DMSO control [2] is reported as 6.83%.
In the case of `CC[C@H](NC(C)C)[C@H](O)c1ccc(O)c2[nH]c(=O)ccc12`, the max response [1] is reported as 0.956% (inactive) and the parasite growth, % of DMSO control [2] is reported as 96.3%.
With `NCCCC(O)(P(=O)(O)O)P(=O)(O)O` the max response [1] was 14.9% (inactive) and the parasite growth, % of DMSO control [2] was 96%.
In the case of `NC(=O)N1c2ccccc2CC(=O)c2ccccc21`, the max response [1] is reported as 34.3% (inactive) and the parasite growth, % of DMSO control [2] is reported as 92.2%.
For `CCOC(=O)c1ccc(OC(=O)CCCCCN=C(N)N)cc1`, the max response [1] was -8.62% (inactive) and the parasite growth, % of DMSO control [2] was 93%.
In the case of `Nc1[nH]c(=O)ncc1F`, the max response [1] is reported as -2.11% (inactive) and the parasite growth, % of DMSO control [2] is reported as 408%.
For `C[C@@H]1CN(c2c(F)c(N)c3c(=O)c(C(=O)O)cn(C4CC4)c3c2F)C[C@H](C)N1`, the max response [1] was 13.9% (inactive) and the parasite growth, % of DMSO control [2] was 55.7% [at 9.64 µM].
In the case of `COC(=O)Nc1nc2ccc(C(=O)c3ccccc3)cc2[nH]1`, the max response [1] is reported as -6.13% (inactive) and the parasite growth, % of DMSO control [2] is reported as 61.1%.
With `Cc1cccc(N(C)C(=S)Oc2ccc3ccccc3c2)c1` the max response [1] was 6.54% (inactive) and the parasite growth, % of DMSO control [2] was 51.5%.
With `CO[C@@]12[C@H](COC(N)=O)C3=C(C(=O)C(C)=C(N)C3=O)N1C[C@@H]1N[C@@H]12` the max response [1] was -9.88% (inactive) and the parasite growth, % of DMSO control [2] was 6.13%.
With `CCCN[C@H]1CCc2nc(N)sc2C1` the max response [1] was -5.22% (inactive) and the parasite growth, % of DMSO control [2] was 5.95%.
In the case of `COc1ccc(C(=O)CC(=O)c2ccc(C(C)(C)C)cc2)cc1`, the max response [1] is reported as 7.37% (inactive) and the parasite growth, % of DMSO control [2] is reported as 9.04%.
In the case of `COc1c(N2CCNC(C)C2)c(F)cc2c(=O)c(C(=O)O)cn(C3CC3)c12` (centres undefined), the max response [1] is reported as -5.93% (inactive) and the parasite growth, % of DMSO control [2] is reported as 17.5%.
For `CN1CCCC(n2nc(Cc3ccc(Cl)cc3)c3ccccc3c2=O)CC1` (centres undefined), the max response [1] was 32.9% (inactive) and the parasite growth, % of DMSO control [2] was 5.72%.
In the case of `O=C(O)c1ccc(-n2nc(-c3ccccc3O)nc2-c2ccccc2O)cc1`, the max response [1] is reported as -16.4% (inactive) and the parasite growth, % of DMSO control [2] is reported as 50.5%.
With `CC(=O)[C@H]1CC[C@H]2[C@@H]3CC=C4C[C@@H](O)CC[C@]4(C)[C@H]3CC[C@]12C` the max response [1] was 11.7% (inactive) and the parasite growth, % of DMSO control [2] was 89.9%.
For `CCOC(=O)c1ccc(C#Cc2ccc3c(c2)C(C)(C)CCS3)nc1`, the max response [1] was 32% (inactive) and the parasite growth, % of DMSO control [2] was 36.2%.
For `Cn1c(=O)c2c(ncn2CC(O)CO)n(C)c1=O` (centres undefined), the max response [1] was -1.9% (inactive) and the parasite growth, % of DMSO control [2] was 85.8%.
For `CCOc1cc(N)c(Cl)cc1C(=O)NCC1CN(Cc2ccc(F)cc2)CCO1` (centres undefined), the max response [1] was 1.28% (inactive) and the parasite growth, % of DMSO control [2] was 105%.
For `CC(C)(C)C(=O)OCOP(=O)(COCCn1cnc2c(N)ncnc21)OCOC(=O)C(C)(C)C`, the max response [1] was 4.48% (inactive) and the parasite growth, % of DMSO control [2] was 68.2%.
In the case of `NS(=O)(=O)c1cc2c(cc1Cl)NC(C(Cl)Cl)NS2(=O)=O` (centres undefined), the max response [1] is reported as 6.12% (inactive) and the parasite growth, % of DMSO control [2] is reported as 84.2%.
With `CC(N)C12CC3CC(CC(C3)C1)C2` (centres undefined) the max response [1] was 26.1% (inactive) and the parasite growth, % of DMSO control [2] was 76.2%.
For `CC(C(=O)O)c1ccc2c(c1)CC(=O)c1ccccc1S2` (centres undefined), the max response [1] was 43% (inactive) and the parasite growth, % of DMSO control [2] was 69.8%.
With `CS(=O)(=O)c1ccc([C@@H](O)[C@@H](CO)NC(=O)C(Cl)Cl)cc1` the max response [1] was 8.86% (inactive) and the parasite growth, % of DMSO control [2] was 40.4%.
For `COc1cc(NS(=O)(=O)c2ccc(N)cc2)nc(OC)n1`, the max response [1] was 22.6% (inactive) and the parasite growth, % of DMSO control [2] was 39.3%.
In the case of `Nc1ccc(S(=O)(=O)Nc2ccccn2)cc1`, the max response [1] is reported as 3.9% (inactive) and the parasite growth, % of DMSO control [2] is reported as 89.8%.
In the case of `CC(C)(Sc1cc(C(C)(C)C)c(O)c(C(C)(C)C)c1)Sc1cc(C(C)(C)C)c(O)c(C(C)(C)C)c1`, the max response [1] is reported as -1.03% (inactive) and the parasite growth, % of DMSO control [2] is reported as 23.4%.
In the case of `O=C(O)c1cccnc1`, the max response [1] is reported as 3.31% (inactive) and the parasite growth, % of DMSO control [2] is reported as 91.9%.
With `COC(c1ccccc1)(c1ccccc1)[C@H](Oc1nc(C)cc(C)n1)C(=O)O` the max response [1] was 8.54% (inactive) and the parasite growth, % of DMSO control [2] was 102%.
For `CC(C)(C#N)c1cc(Cn2cncn2)cc(C(C)(C)C#N)c1`, the max response [1] was 7.01% (inactive) and the parasite growth, % of DMSO control [2] was 89.6%.
For `COC(=O)Nc1nc2ccc(S(=O)c3ccccc3)cc2[nH]1` (centres undefined), the max response [1] was 20.6% (inactive) and the parasite growth, % of DMSO control [2] was 67%.
With `COc1ccc(-c2ccc3cc(C(=O)O)ccc3c2)cc1C12CC3CC(CC(C3)C1)C2` the max response [1] was 23.8% (inactive) and the parasite growth, % of DMSO control [2] was 66.2%.
Compound `CNCC[C@H](Oc1cccc2ccccc12)c1cccs1` has a parasite growth, % of DMSO control [2] of 6.18%.
